Screening results (PubChem BioAssay)
Pf Dd2 inh: blocks in vitro growth of P. falciparum Dd2 | P. falciparum Dd2 growth, SYBR Green, 72 h | Potency, µM (doses to about 28.9 µM), inactives show at the top dose activity, negative = inhibition, most hits filed as inhibitors | 4.3% of 120,000 active | AID 1347417; active = well fitted inhibition curve with a large enough effect;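 note: plate controls were DMSO vehicle for no effect and reference drug for full effect; nearly all actives have a fitted effect of over 65% in size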
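Infected erythrocytes (Dd2, 0.3% parasitemia, 2.5% hematocrit final) are added to compound in RPMI-1640/Albumax II medium, grown 72 h at 37C in low oxygen, then lysed with saponin/Triton-X containing SYBR Green and read by fluorescence.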
Starred values were filed as active, the others as inactive; i = inactive; [ ] = dose if it differs, or a comment. The entries come from a sample that favours hits as a whole. Potency is the fitted concentration of half-maximal effect.

SMILES | Pf Dd2 inh
CNC(=O)[C@@H]1CN(S(=O)(=O)c2cccs2)C[C@H]1c1nc(C)no1 | 10.9%
CCCS(=O)(=O)c1c(S(=O)(=O)CCC)c2cc(C(C)(C)C)ccn2c1C(=O)c1ccc(OC)c(OC)c1 | 2.82µM*
CC1CCN(S(=O)(=O)c2ccc(C(=O)Nc3sc4c(c3C(N)=O)CC(C)(C)NC4(C)C)cc2)CC1 | i
COc1ccc(-n2nc3ccc(NC(=O)COc4ccc(C)c(C)c4)cc3n2)cc1 | 6.3%
Cc1c(F)cccc1NC(=O)N1CCC(OC2CCN(Cc3ccccc3)CC2)CC1 | 4.47µM*
O=C(NC1CC1)c1ccccc1OC1CN(Cc2cccc(C(F)(F)F)c2)C1 | -24.3%
CCOC(=O)CCc1c(C)nc2c(c(C)nn2-c2ccc(C)cc2)c1C | 15.2%
CN(C)C(=O)c1cc2c(s1)CCC(C(=O)N1CCN(c3ccccc3)CC1)C2 (stereo not given) | i
CCC(=O)N1CCc2cc(Br)cc(S(=O)(=O)CCC(=O)Nc3cccc(C)c3C)c21 | -1.8%
Cc1nc2c(c(N[C@@H]3COCC[C@H]3OCc3ccccn3)n1)CCC2 | -16.0%
COc1cc(OC)cc(-c2nc3nc(C)c(CCC(=O)NCCC(C)C)c(C)n3n2)c1 | 43.1%
OCC1(Cc2ccccc2F)CCCN(c2nccc(C(F)(F)F)n2)C1 (stereo not given) | i
CCN(CCCNC(=O)c1cc2c(=O)n(C)c3ccccc3c2s1)c1ccccc1 | 12.6%[5.79 µM]
Cc1ccccc1[S+](=O)([O-])N1CCC2OCCN(Cc3ccccc3F)C(=O)C2C1 (stereo not given) | i
COc1cc(NC(=O)Cn2c(-c3ccccc3)nc(C)c(CCO)c2=O)cc(OC)c1 | 8.91µM*
COc1ccc(CN2Cc3[nH]cnc3C[C@H]2C(=O)NCc2ccc(Cl)cc2)c2ccccc12 | i
O=C1NC(=NC2CCCCC2)C2(CCN(CC3CCCCC3)CC2)N1c1cc(F)cc(F)c1 | 9.6%
CC(C)c1nc2c(c(-c3ccc(O)cc3)n1)CCN(C(=O)c1ccccc1Cl)CC2 | i
O=C1CC2CCN(C(=O)c3ccccc3)CC2CCN1 (stereo not given) | 20.9%[44.1 µM]
NCc1ccc(-c2ccccn2)cc1 | -17.6%[44.1 µM]
Cc1ccc(S(=O)(=O)N(CC(O)Cn2c3ccccc3c3ccccc32)c2cccc(C(=O)N(C)C)c2)cc1 (stereo not given) | 8.91µM*
COc1ccc(C2Cn3nnc(C(=O)N4CCN(C(=O)Cc5cccc(F)c5)CC4)c3CO2)cc1 (stereo not given) | -19.3%
C1=C(c2cc(-c3cccc4[nH]ccc34)cn3cncc23)CCOC1 | -24.5%[44.1 µM]
COc1ccc(S(=O)(=O)N2CCN(C(=O)c3cc(-c4ccc(Br)cc4)n[nH]3)CC2)cc1OC | -17.6%
O=C(Cn1cccc1-c1nc(-c2ccc3c(c2)OCO3)no1)Nc1cc(F)cc(F)c1 | 5.01µM*
SMILES | Pf Dd2 inh
CSc1cccc(NC(=O)O[C@@H]2CC[C@]3(C)C(CC[C@@H](O)[C@H]3CC(=O)NCc3ccccc3)[C@]2(C)CO)c1 (stereo not given in full) | 11.2µM*
Cc1cc(N2CCC(C)CC2)nc2ccc(NC(=O)Cc3ccccc3Br)cc12 | -18.7%
CCC(CO)Nc1ncnc2c1CN(C1CCCNCC1)C(=O)CN2C (stereo not given) | 12.1%
COc1ccc(CC(=O)N2CC[C@@H](CC(=O)O)[C@@H](CCN3CCOCC3)C2)cc1 | 25.4%[44.1 µM]
COc1ccc(C2C=C(c3ccccc3)Nc3nc(NC(=O)/C=C/c4ccc(F)cc4)nn32)cc1 (stereo not given) | 12.6µM*
CC(=O)c1sccc1-c1cc(NCc2ccccn2)nc2[nH]ccc12 | -27.7%
O=C1CCN(C(=O)C2CCN(C(=O)C3CCCC3)CC2)CCCCCCN1 | 10.5%
COc1cc(C)ccc1OCCSc1nc2ccc(NC(=O)c3ccco3)cc2s1 | 4.47µM*
CCOCCCNc1ncnc2c1CN(C1CCNCC1)C(=O)CN2C | -8.0%
CCOC(=O)c1c(C)n(-c2ccccc2)c2ccc(OC(=O)c3c(F)cccc3F)cc12 | -15.8%
N#Cc1ccccc1CN1CCCCCCNC(=O)[C@@H]2C[C@@H](C(=O)N3CCc4ccccc4C3)C[C@@H]21 | 3.16µM*
Cc1ccc(-n2nc(C)c3c(C)c(CCC(=O)NCc4cccc(Cl)c4)c(C)nc32)cc1C | -6.4%
COC[C@H]1C[C@@H](NCC(C)C)[C@H](O)[C@@H]1O | 13.2%[44.1 µM]
CCOc1ccccc1NC(=O)Cn1c(N2CCN(c3ccccc3)CC2)nc(C)cc1=O | 5.62µM*
COCCCN1C(=O)c2[nH]nc(-c3ccccc3O)c2C1c1ccc(OCc2ccccc2)cc1 (stereo not given) | 8.91µM*
CC(C)C[C@@H]1N[C@H](C(=O)O)Cc2cn(Cc3ccncc3)c3cccc1c23 | -4.8%
COc1cccc(CC(=O)NC(C)C(=O)N2CCN(c3ccccn3)CC2)c1 (stereo not given) | i
CNC(=O)N1CCC(C2CCN(S(=O)(=O)c3cc(F)ccc3OC)C2)CC1 (stereo not given) | i
COc1cccc(-c2ncc3c(n2)OCCN(Cc2ccc(F)cc2F)C3=O)c1F | 10µM*
CC(=O)N1Cc2ccccc2OC2(CCN(C(=O)NC(C)C)CC2)C1 | -8.5%
Cn1cc(C(=O)N2CCC(N(Cc3cccnc3)C3CCOCC3)CC2)cn1 | 14.9%
COC1CN(c2cccc(F)c2)C12CCN(C(=O)NC1CCCCC1)CC2 (stereo not given) | 6.31µM*
CCN(CCNc1ncncn1)c1cccc(C)c1 | -1.8%
COc1cccc(-c2cn3c(n2)N(C(=O)Cc2ccsc2)CCC3)c1 | -2.0%
O=C(Nc1cccc(F)c1)N1Cc2[nH]cnc2C[C@H]1c1nc(-c2ccccc2)no1 | -24.1%[44.1 µM]
SMILES | Pf Dd2 inh
CN(C)C(=O)CCC1CCN(S(=O)(=O)c2cccc(F)c2)CC1 | i
CCc1noc(CN2CCC3(CC2)CN(CCc2ccccc2)C(=O)O3)n1 | -3.1%
CCc1ccc(N2CC(c3noc(-c4ccc(OC)c(F)c4)n3)CC2=O)cc1 (stereo not given) | 8.9%
O=C(NCCOc1cccnc1)c1cn(Cc2cccc(C(F)(F)F)c2)nn1 | -17.5%
CCOC(=O)c1c(C)[nH]c(C)c1S(=O)(=O)NCC(=O)Nc1cc(Cl)ccc1OC | 0.4%
O=C(NCc1nnc2cc(-c3nc(C4CC4)no3)ccn12)c1c(F)cccc1F | i
COc1cccc(CN2CCOC3CCN(Cc4cccc(Cl)c4)CC3C2=O)c1 (stereo not given) | i
O=C(c1ccc(Cl)cc1)N1CCC2(CC1)CN(c1ccccc1)C(=O)c1ccccc1O2 | -17.1%
CC(C)c1ccc(NC(=O)N[C@H]2CO[C@H]3[C@@H]2OC[C@H]3O)cc1 | 7.5%[44.1 µM]
CC1CCC(NC(=O)c2cc3c(Cl)nc4ccccc4c3s2)CC1 (stereo not given) | 27.1%
CCOC(=O)CCNC(=O)N1CCc2c(nc(-c3ccc(F)cc3)[nH]c2=O)C1 | -20.5%
Cc1ccccc1C(=O)Nc1ccc2nc(SCCOc3ccccc3)sc2c1 | i
COc1cc(OC)cc(C(=O)NCC2CCCN(C(=O)C3=C(C)OCCO3)C2)c1 (stereo not given) | -6.2%
CN(C)c1ccc(CNC(=O)CCCN2C(=O)CCn3nc(-c4cccn4C)cc32)cc1 | -1.7%
O=C(Cn1nc2c(cc1=O)CCCC2)NCCc1ccco1 | -7.2%
COC[C@@H]1CN(S(=O)(=O)c2cccc(C)c2)C[C@H]1c1nc(C)no1 | -1.6%
COc1ccc(-c2cnc3[nH]cc(CC(N)=O)c3c2)cc1OC | 0.631µM*
